Compound activity deposited in PubChem BioAssay by The Scripps Research Institute Molecular Screening Center.
TEAD-YAP inh: TEAD-YAP interaction inhibition; 640,000 tested, 1.4% active; AID 1259422; inhibition, % at 9.12 µM; HEK-TIYL cells, TEAD-Gal4/YAP UAS-luciferase luminescence; in the data active = inhibition above about 32%;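 note: 0% = median of test compound wells and 100% = reference inhibitor wells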
MITF inh: inhibitors of human MITF | AlphaScreen MITF homodimerization, bead proximity signal | inhibition, % at 2.6 µM | 650,000 tested, 0.91% active | AID 1259374; in the data active = inhibition above about 50%;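 note: 0% = vehicle wells with protein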
GPR151 activ: human GPR151 activation | Q8TDV0 | AID 1508602 | PathHunter beta-arrestin GPR151 cells, luminescence | 650,000 tested, 1% active | activation, % at 11.2 µM; in the data active = activation above about 4.9%;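 note: 0% = median of compound wells and 100% = cells with positive control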
Target sequence (Q8TDV0 whole entry, looked up): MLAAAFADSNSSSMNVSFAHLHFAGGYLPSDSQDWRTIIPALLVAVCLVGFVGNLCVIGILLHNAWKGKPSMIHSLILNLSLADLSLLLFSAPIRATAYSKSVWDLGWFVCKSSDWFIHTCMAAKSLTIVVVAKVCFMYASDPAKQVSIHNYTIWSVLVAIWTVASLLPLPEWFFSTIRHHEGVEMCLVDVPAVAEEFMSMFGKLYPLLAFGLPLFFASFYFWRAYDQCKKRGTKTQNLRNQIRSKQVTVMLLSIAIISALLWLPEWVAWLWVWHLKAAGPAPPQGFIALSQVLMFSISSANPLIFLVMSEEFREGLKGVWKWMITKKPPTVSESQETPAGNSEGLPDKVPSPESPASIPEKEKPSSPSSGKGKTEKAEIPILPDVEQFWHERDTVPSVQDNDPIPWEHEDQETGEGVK
FBW7 act: human FBW7 E3 ligase activation, primary screen. Q969H0. AlphaScreen FBW7–phospho-cyclin E peptide binding, activator screen. normalized activity (activation), % at 26.1 µM. 650,000 tested, 0.13% active; in the data active = normalized activity above about 1.9%;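 note: purified mutant Fbw7 with reduced substrate affinity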
Starred values were filed as active, the others as inactive; ! = repeats disagree. A selection: hits, their analogues and other compounds. The true share with any hit is near 3.5%.

For CCC(Nc1ncnc2ccccc12)C(=O)O (stereo unspecified) the results were TEAD-YAP inh 6, MITF inh -1, GPR151 activ 0 and FBW7 act 0.
For CCOc1cc(C(=O)Nc2ccc(-c3ccn[nH]3)cc2)cc(OCC)c1OCC the results were TEAD-YAP inh 51*, MITF inh 12, GPR151 activ -1 and FBW7 act 0.
O=C(Nc1ccc(Nc2nccc(-c3ccc4nc(C5CC5)[nH]c(=O)c4c3)n2)cc1)N1CCCC1 was read as TEAD-YAP inh -16, MITF inh 39, GPR151 activ 1 and FBW7 act 2.
Oc1ccc(Nc2nccn3c(-c4ccccc4F)cnc23)cc1 was read as TEAD-YAP inh 83*, MITF inh 10, GPR151 activ -2 and FBW7 act 1.
Screening O=C(Nc1ccc(-c2nc3ccccc3[nH]2)cc1)c1ccc(=O)n(Cc2ccccc2)n1 returned TEAD-YAP inh 34*, MITF inh 6, GPR151 activ 1 and FBW7 act 0.
Screening COc1cccc(/C=C2/SC(N3CCCC3)=NC2=O)c1OC returned TEAD-YAP inh 33*, MITF inh -10, GPR151 activ 1 and FBW7 act 0.
Screening Cc1ccc(NC(=O)/C(C#N)=C/c2ccccc2O)cc1 returned TEAD-YAP inh 49*, MITF inh -16, GPR151 activ 2 and FBW7 act 0.
N#CC1=C2SCC(O)(c3ccco3)N2C(=O)CC1c1ccc(F)cc1 (stereo unspecified) was read as TEAD-YAP inh 43*, MITF inh 3, GPR151 activ -1 and FBW7 act 0.
For CCS(=O)(=O)Nc1ccc(-c2cn3c(C)csc3n2)cc1 the results were TEAD-YAP inh 33*, MITF inh 0, GPR151 activ 2 and FBW7 act 0.
Cc1cc(C)n(-c2nnc(C)n2NC(=O)Nc2ccccc2)n1 was read as TEAD-YAP inh 6, MITF inh -15, GPR151 activ -2 and FBW7 act 0.
Screening Cc1ccc(NS(=O)(=O)c2cc(C(=O)Nc3ccccc3)ccc2Br)cc1 returned TEAD-YAP inh 39*, MITF inh -6, GPR151 activ 1 and FBW7 act 0.
`Cc1ccc(/C=C2\SC(=S)N(/N=C/c3cc([N+](=O)[O-])ccc3O)C2=O)o1` gave TEAD-YAP inh 3, MITF inh 74*, GPR151 activ 0 and FBW7 act -1.
Screening Cc1ccc2sc(-c3ccc(NC4=CC(=O)CC(C)(C)C4)cc3)nc2c1 returned TEAD-YAP inh 53*, MITF inh -9, GPR151 activ 0 and FBW7 act 0.
For Oc1c(C(c2ccccn2)N2CCN(c3ccccn3)CC2)ccc2cccnc12 (stereo unspecified) the results were TEAD-YAP inh -4, MITF inh 83*, GPR151 activ -1 and FBW7 act -2.
O=C(CN1CCOCC1)Nc1ccc([N+](=O)[O-])cc1C(=O)Nc1ccccc1F was read as TEAD-YAP inh 6, MITF inh 4, GPR151 activ 3 and FBW7 act 0.
Screening COc1ccccc1C(=O)Nc1cccc(N2CCC(NCC3CCOCC3)CC2)c1 returned TEAD-YAP inh 6, MITF inh 6, GPR151 activ -1 and FBW7 act 0.
Screening O=C(COc1ccccc1)NC(c1ccco1)c1cc(Cl)c2cccnc2c1O (stereo unspecified) returned TEAD-YAP inh 85*, MITF inh 25, GPR151 activ -1 and FBW7 act 0.
Screening Nc1cc(=O)nc(SCCC(=O)O)n1-c1ccccc1 returned TEAD-YAP inh -5, MITF inh 18, GPR151 activ 0 and FBW7 act 0.
For OCCC1CCCCN1c1ccnc2c(-c3cccc(O)c3)cnn12 (stereo unspecified) the results were TEAD-YAP inh 95*, MITF inh 4, GPR151 activ -1 and FBW7 act 0.
COCc1cc(C)c2c(N)c(C(=O)c3ccc(C)cc3C)sc2n1 was read as TEAD-YAP inh -5, MITF inh -28, GPR151 activ 2 and FBW7 act 3.7*.
`Cc1nc(SCc2ccc(CSc3n[nH]c(C)n3)cc2)n[nH]1` gave TEAD-YAP inh 83*, MITF inh 6, GPR151 activ -7 and FBW7 act 0.
CS(=O)(=O)N1CCc2nc(-c3cccnc3)nc(N3CCCCCC3)c2C1 was read as TEAD-YAP inh -1, MITF inh -11, GPR151 activ -2 and FBW7 act 0.
N#Cc1ccccc1NC(=O)c1cc(Br)ccc1Cl was read as TEAD-YAP inh -2, MITF inh 16, GPR151 activ -1 and FBW7 act 0.
